Molecules are shown by their SMILES. The source made the active and inactive calls. Calls come from the whole dose curve; as a rule, active = well fitted curve in the direction sought with a large enough effect; inconclusive = small, poorly fitted or top-dose-only effect, or another doubt; inactive = no such curve, though single readings can be large or run the other way.

The nature of this assay: qHTS for compounds that reverse cellular toxicity of Amyloid beta (A-beta) peptide in yeast: LOPAC Validation Assay (AID 720559). The conditions noted are these: yeast expressing A-beta; series mostly up to 46.1 µM. An excerpt: The A-beta peptide is produced by the processing of the amyloid precursor protein (APP) by two proteases, beta and gamma secretases. […] A-beta42 is regarded as the most amyloidogenic form due to its hydrophobicity; however, precisely how A-beta42 induces neurotoxicity is unclear. To understand further this biology and its potential therapeutic implications for human neurodegenerative disease, a quantitative high-throughput screen for compounds that reverse the cellular toxicity of the A-beta peptide was developed.
A yeast based screen was used because it recapitulates the salient feature of protein mis-folding disorder accurately. This cell-based phenotypic screen provides a significant, unbiased advantage by letting the compounds and models inform us which proteins or pathways are most relevant. The ideal chemical candidates would therefore have activity in both our primary yeast and secondary neuronal toxicity assays, as well as in mouse models. They will be valuable tools for dissecting diverse protein homeostasis pathologies and could potentially become the focus for future pre-clinical development. For this […] assay, inhibition of A-beta rescues the toxic effect in the yeast cell, resulting in increase of signals.
NIH Chemical Genomics Center [NCGC]
NIH Molecular Libraries Probe Centers Network [MLPCN]
Assay Submitter (PI): Susan Lindquist, Whitehead Institute, Massachusetts Institute of Technology
[1] Vassar R,et al (1999). Beta-secretase cleavage of Alzheimer's amyloid precursor protein by the transmembrane aspartic protease BACE. Science. 286: 735-741.
[2] Yan R, et al (1999). Membrane-anchored aspartyl protease with Alzheimer's disease beta-secretase activity. Nature.
Two and a half microliter / well of yeast growth medium were dispensed in a 1536 assay plate. Compounds were pinned using the Kalypsys robotic system followed by addition of 2.5 uL / well yeast solution. The assay plates were incubated at 30 C. After 48 hr, the absorbance signal at 600 nm was obtained using the PerkinElmer ViewLux plate reader to assess yeast growth. The data was normalized to the positive control of an equimolar mixture of ferric chloride (FeCl3) and clioquinol and to the negative control DMSO.
Consider `NCCS`, for which the call was inactive.

For `O=C1NC(=O)C(c2ccccc2)(c2ccccc2)N1`, the compound was classed as inactive.

With `CCn1cc(C(=O)O)c(=O)c2ccc(C)nc21`, the outcome was inactive.

`CC(=O)N[C@@H](CS)C(=O)O`: the result was inactive.

Take `CC(C)NCC(O)COc1cccc2[nH]ccc12` (stereo not drawn): the compound was classed as inactive.

In the case of `CC(=O)c1ccc(S(=O)(=O)NC(=O)NC2CCCCC2)cc1`, the compound was classed as inactive.

For `C[N+](C)(C)CCCCCC[N+](C)(C)C`, the compound was called inactive.

In the case of `CN(C)CCC(c1ccccc1)c1ccccn1` (stereo not drawn), the result was inactive.

For the compound `O=c1cc(-c2ccc(O)cc2)oc2cc(O)cc(O)c12`, the compound was classed as inactive.

With `CC(=O)O[C@]1(C(C)=O)CC[C@H]2[C@@H]3C=C(Cl)C4=CC(=O)[C@@H]5C[C@@H]5[C@]4(C)[C@H]3CC[C@@]21C`, the outcome was inactive.

Regarding `NC(N)=Nc1nc(CSCC/C(N)=N/S(N)(=O)=O)cs1`, the outcome was inactive.

As to `O=C1NCC2(CCN(CCc3ccccc3)CC2)O1`, the compound was classed as inactive.

`CC(=O)CCCCn1c(=O)c2c(ncn2C)n(C)c1=O`: the call was inactive.

With `O=C(O)CCc1nc(-c2ccccc2)c(-c2ccccc2)o1`, the compound was classed as inactive.

For `CC1(C)CCC2=C(O1)c1ccccc1C(=O)C2=O`, the outcome was inactive.

With `CCCCC1C(=O)N(c2ccccc2)N(c2ccccc2)C1=O`, the outcome was inactive.

As for `CCN(CC)CCNC(=O)c1ccc(N)cc1`, the result was inactive.

As to `COc1ccc(Cc2nccc3cc(OC)c(OC)cc23)cc1OC`, the compound was classed as inactive.

In the case of `CCCNC(=O)NS(=O)(=O)c1ccc(Cl)cc1`, the outcome was inactive.

For the compound `COC(=O)[C@@H]1[C@H]2C[C@H]3c4[nH]c5ccccc5c4CCN3C[C@@H]2CC[C@@H]1O`, the compound was called inactive.

Consider `CCN1CCC[C@H]1CNC(=O)c1cc(S(N)(=O)=O)ccc1OC`, for which the outcome was inactive.

As for `CC(C)(C)c1ccc(C(O)CCCN2CCC(C(O)(c3ccccc3)c3ccccc3)CC2)cc1` (stereo not drawn), the call was inactive.

For the compound `COc1ccccc1N1CCN(CCCNc2cc(=O)n(C)c(=O)n2C)CC1`, the compound was classed as inactive.

With `CCCCCN(C)CCC(O)(P(=O)(O)O)P(=O)(O)O`, the compound was called inactive.

On to `Clc1ccc(Cn2c(CN3CCCC3)nc3ccccc32)cc1`, for which the compound was called inactive.

In the case of `Cc1cccc(C)c1OCC(C)N` (stereo not drawn), the compound was classed as inactive.

On to `Clc1ccc(C(c2ccc(Cl)cc2)n2cc[n+](CC(OCc3ccc(Cl)cc3Cl)c3ccc(Cl)cc3Cl)c2)cc1` (stereo not drawn), for which the call was inactive.

Consider `COc1cccc(-c2cc(=O)c3ccccc3o2)c1N`, for which the compound was called inactive.

Take `CCN(CC)C(=O)c1ccc(O)c(OC)c1`: the outcome was inactive.

Turning to `CC/C(=C(\c1ccccc1)c1ccc(OCCN(C)C)cc1)c1ccccc1`, the outcome was inactive.

Regarding `CCN(CC)CCOC(=O)c1ccc(N)cc1`, the compound was called inactive.

Turning to `O=C(NCCN1CCOCC1)c1ccc(Cl)cc1`, the compound was called inactive.

For the compound `CC1=C(/C=C/C(C)=C/C=C/C(C)=C/C(=O)Nc2ccc(O)cc2)C(C)(C)CCC1`, the result was inactive.

Values taken from PubChem BioAssay (NCATS).
